Assay outcomes: PubChem, National Center for Advancing Translational Sciences (NCATS)
HCMV inh: human cytomegalovirus inhibition; 410,000 compounds, 4.5% hits; activity change, negative = inhibition, % at 57.5 µM; HFF cells, HCMV-luciferase reporter, 72 h; hits give low values; in the data active = activity change below about -60%; inconclusive = no clear call, values can overlap the other calls; inactive = above about -39%
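Steps: HFFs plated, 16 h 37C; compounds added; HCMV-luciferase added to MOI 1 PFU/cell; 72 h 37C; OneGlo reagent, 5 min room temperature; luminescence read, normalized to controls.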
Pf growth 96h: P. falciparum growth inhibition at 96 hour, primary screen for plastid delayed-death inhibitors; P. falciparum luciferase reporter growth, 96 h; 320,000 compounds, 6.9% hits; Potency, µM (titrated, usually from 28.7 µM), usual class: inhibitors; AID 504834
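Cell-based qHTS: luciferase-tagged P. falciparum in erythrocytes (2% hematocrit, 0.05% parasitemia final) incubated with compounds for 96 hours, 37 C, 5% CO2; luciferase detection reagent then added and luminescence measured.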
CHX counter: counter-screen for Shiga toxin inhibitors: cycloheximide protein synthesis inhibition | AID 2314 | max response, % | 300,000 compounds, 12% hits | cell reporter, cycloheximide protein synthesis inhibition counterscreen; in the data active = max response mostly above about 13%, no sharp cut-off; inactive = mostly below about 14%; also: read at 38.3 µM for the half of the compounds with a filed dose
Pf growth 48h: P. falciparum growth inhibition at 48 hours (one generation); Potency, µM (highest dose often 28.7 µM), usual class: inhibitors; 310,000 compounds, 5.9% hits; AID 504832; P. falciparum luciferase growth in erythrocytes, 48 h
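Firefly luciferase activity from engineered P. falciparum reports growth; inhibitors lower the luminescent signal. Cultures contained 2% hematocrit erythrocytes at 0.1% final parasitemia.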
Shiga toxin inh: Shiga toxin inhibition; inhibition, % at 38.7 µM; Vero cells, Shiga toxin protein synthesis inhibition reporter; AID 2315; 290,000 compounds, 9.2% hits; in the data active = inhibition mostly above about 28%, no sharp cut-off; inactive = mostly below about 43%
Large screens that a line does not name were inactive. A selection: hits, their analogues and other compounds. The true share with any hit is near 20%. Unless noted, calls follow the shape of the dose curve; as a rule, active = well fitted inhibition curve with a large enough effect; inconclusive = small, poorly fitted or top-dose-only effect, or another doubt; inactive = no such curve, though single readings can be large or run the other way.

COc1ccc(NC(=O)c2cc(-c3ccccc3)nc3c2cnn3C(C)C)c(OC)c1	Pf growth 96h inconclusive, Pf growth 48h 12µM (no result: CHX counter, Shiga toxin inh)
Nn1c(SCc2cccc(Oc3ccccc3)c2)nnc1C(F)(F)F	HCMV inh -72.7
CN1C(=O)NC(c2ccccc2[N+](=O)[O-])C2=C1CC(C)(C)CC2=O (centres undefined)	Pf growth 96h 9.3µM
Cc1cc(OCC(=O)OCC(=O)c2c(N)n(C)c(=O)n(C)c2=O)ccc1Cl	none (no result: CHX counter, Shiga toxin inh)
COC(=O)c1ccc(CNC(=O)/C=C/[C@H]2O[C@@H](n3cc(C)c(=O)[nH]c3=O)C[C@@H]2O)cc1	none (no result: Pf growth 96h, CHX counter, Pf growth 48h, Shiga toxin inh)
CCOC(=O)c1cccc(NC(=O)NC2COc3ccccc3C2)c1 (centres undefined)	none (no result: Pf growth 96h, CHX counter, Pf growth 48h, Shiga toxin inh)
Cc1cccc(C)c1NC(=O)N1CCC(C(N)=O)(N2CCCCC2)CC1	none (no result: Pf growth 96h, CHX counter, Pf growth 48h, Shiga toxin inh)
Cc1ccc(-n2[nH]c(C)c(CCC#N)c2=O)cc1	none (no result: HCMV inh)
Cc1ccc(-c2ccc(S(=O)(=O)Nc3cccnc3)cc2)cc1	HCMV inh inconclusive
COc1ccccc1OCC(=O)Nc1cc(NC(=O)COc2ccccc2OC)cc(C(=O)O)c1	Pf growth 96h inconclusive
Nc1nonc1-n1nnc(C(=O)N/N=C/c2cccc(Cl)c2)c1-c1ccc2c(c1)OCO2	HCMV inh active, Pf growth 96h 0.033µM, Pf growth 48h 0.074µM
CCOC(=O)[C@]12CCCC=C1N(Cc1ccc(Cl)cc1Cl)C(=O)[C@H](CC(=O)NCc1cccs1)C2	none (no result: Pf growth 96h, CHX counter, Pf growth 48h, Shiga toxin inh)
Cc1cn(CC(=O)N2CCN(c3ccccn3)CC2)c(=O)[nH]c1=O	none (no result: Pf growth 96h, CHX counter, Pf growth 48h, Shiga toxin inh)
COC(=O)c1c(NC(=O)COc2ccc(Cl)cc2C)sc2c1CCCCC2	none (no result: Pf growth 96h, CHX counter, Pf growth 48h, Shiga toxin inh)
COC1C(OC(=O)c2ccc(C)[nH]2)C(O)C(Oc2ccc3c(O)c(NC(=O)c4ccc(O)c(CC=C(C)C)c4)c(=O)oc3c2Cl)OC1(C)C (centres undefined)	Pf growth 96h inconclusive, Pf growth 48h 5.86µM
O=C(/C=C/c1ccccc1)NCCN1CCOCC1	none
O=[N+]([O-])c1ccc(N/N=C/c2cccnc2)cc1	Pf growth 96h inconclusive, CHX counter 33, Shiga toxin inh 41
N=C(c1ccc([N+](=O)[O-])cc1)N1CCCCC1	none
CCCOc1ccccc1N/C(=N/c1nc(C)cc(C)n1)NC(=O)Nc1ccc(Cl)cc1	Pf growth 48h 13.1µM
O=C(N/N=C(\c1ccccc1)c1cccnc1)c1ccc(O)cc1	none
Cc1cccc(C2CC(=O)Nc3cc4c(cc32)OCO4)c1 (centres undefined)	none (no result: Pf growth 96h, CHX counter, Pf growth 48h, Shiga toxin inh)
CCOC(=O)N1CCN(c2c(NCC3CCN(Cc4cccc(C)c4)CC3)c(=O)c2=O)CC1	Pf growth 96h 6.6µM
O=C(c1ccc(N2CCCCC2)c([N+](=O)[O-])c1)N1CCN(c2ccccn2)CC1	Pf growth 96h inconclusive
C=CCc1cc(F)c(S(=O)(=O)N2CCN(S(=O)(=O)c3ccc4c(c3)OCCO4)CC2)cc1F	none (no result: HCMV inh, Pf growth 96h, Pf growth 48h)
COc1ccc(CCNC(=S)NCCc2ccc(OC)c(OC)c2)cc1OC	Pf growth 96h 13µM, Pf growth 48h 6.6µM
O=C1Nc2ccc(S(=O)(=O)NCc3ccccn3)c3cccc1c23	Pf growth 96h 10.4µM (no result: Pf growth 48h)
Cc1noc(/C=C/N(C)C)c1S(=O)(=O)N1CCCC(C(=O)NCc2ccccc2Cl)C1 (centres undefined)	HCMV inh -98, Pf growth 48h inconclusive
O=C1c2ccncc2C(=O)N1CO	Pf growth 96h 10µM
COc1cccc(C2Oc3ccccc3C3CC(c4cccs4)=NN32)c1 (centres undefined)	CHX counter 51, Shiga toxin inh 79
COc1ccc(NC(=O)c2cccc(NC(=O)c3ccccc3)c2)c(OC)c1	Pf growth 96h 10µM
C=CCN1CCN(C(c2cccc(OC)c2OC)c2nnnn2CCC(C)C)CC1 (centres undefined)	Pf growth 48h 7.38µM
CCCCC(=Nc1ccccc1OC)C1=C(O)CC(c2ccccc2)CC1=O (centres undefined)	Pf growth 96h inconclusive
CC1CCCC(NC(=O)c2ccc3c(=O)n(CC4CCCO4)c(=O)[nH]c3c2)C1C (centres undefined)	Pf growth 96h inconclusive, Pf growth 48h 2.6µM
O=C(Nc1ccc(NC(=O)C2CCCCC2)nc1)c1cccs1	CHX counter 34.7, Pf growth 48h inconclusive, Shiga toxin inh 64.6
Clc1ccsc1-c1ccc2ccccc2n1	CHX counter 57, Shiga toxin inh 107 (no result: Pf growth 96h)
CNC(=O)COC(=O)c1c2c(nc3ccccc13)CCC2	Pf growth 96h inconclusive, Pf growth 48h 13.1µM
CCn1c(=O)c2c(nc3n2CCCN3c2cccc(C)c2)n(C)c1=O	none
CCC1(CC)C(=O)C2=C3C1[C@H](C(=O)OC)CC(C(=O)OC)C[C@H]3[C@H]1C(=O)N(c3ccccc3)C(=O)[C@H]1[C@H]2C (some centres undefined)	none (no result: Pf growth 96h, Pf growth 48h)
COC(=O)CCNC(=O)N1CCN(c2nnc(C)c3c(C)n(-c4ccc(Cl)cc4)nc23)CC1	none (no result: Pf growth 96h, CHX counter, Pf growth 48h, Shiga toxin inh)
Cc1cc(Nc2cccc([N+](=O)[O-])c2)n2c(nc3ccccc32)c1C#N	HCMV inh -100, Pf growth 96h inconclusive, Pf growth 48h inconclusive
CC1CCCCC1NC(=O)c1ccco1 (centres undefined)	Pf growth 48h inconclusive (no result: CHX counter, Shiga toxin inh)
COc1ccccc1C(=O)Nc1ccc2ccccc2c1	none (no result: Pf growth 96h, CHX counter, Pf growth 48h, Shiga toxin inh)
CCOc1ccc(N(CC)S(=O)(=O)N2CCCC(C(=O)Nc3ccc(OC)c(Cl)c3)C2)cc1 (centres undefined)	none (no result: Pf growth 96h, CHX counter, Pf growth 48h, Shiga toxin inh)
Cn1ccnc1SCC(=O)c1ccc(C#N)cc1	none
Cc1ccccc1-c1nc2cc(Cl)ccc2c(=O)o1	HCMV inh inconclusive
COc1ccc(N2C(=O)C(Cl)=C(Nc3ccc(OC)cc3OC)C2=O)cc1	CHX counter 44.1
OC(CNCCc1ccc(C(F)(F)F)cc1)COc1cccc2ccccc12 (centres undefined)	Pf growth 96h 6.6µM, Pf growth 48h 7.4µM
O=C(c1ccc(Cl)c(S(=O)(=O)N2CCOCC2)c1)N(Cc1ccco1)Cc1cccs1	Pf growth 96h 2.6µM, Pf growth 48h inconclusive (no result: CHX counter, Shiga toxin inh)
COc1cccc(C(=O)OCC(=O)c2ccc(Br)s2)c1	Pf growth 96h inconclusive, CHX counter 53, Shiga toxin inh 88
Cc1nc2ccccc2c(=O)n1NC(=O)c1ccc(C(C)(C)C)cc1	Pf growth 96h inconclusive
N#C/C(=N\Nc1ccc(Br)cc1)C(=N)N1CCOCC1	CHX counter 69, Shiga toxin inh 107
COc1ccc(/C=C2/SC(=O)N(CCC(=O)Nc3ccccc3)C2=O)cc1OC	HCMV inh -64
O=C(N=Nc1c(O)[nH]c2ccccc12)c1ccco1	Pf growth 96h inconclusive, CHX counter 45.1, Shiga toxin inh 65.1
Cc1cc([N+](=O)[O-])ccc1NC(=O)Nc1ccccc1F	HCMV inh -60.7, Pf growth 48h inconclusive
CCn1c(SCC(=O)Nc2cc(C)on2)nc2c(c1=O)SCC2	Pf growth 48h inconclusive
Cn1nc2sc3ccccc3n2c(=O)c1=O	none
